IL-1B inflam inh: blocks inflammasome-driven IL-1 beta release; THP-1 LPS/ATP IL-1B secretion, AlphaLISA, 16 h; stronger effect = lower value; activity change, % at 57.5 µM; actives 4.7% (n = 360,000); AID 743279; in the data active means activity change below about -50%; inconclusive means mostly about -30% to -49%; further: on the % scale 0 is the no-effect control and ±100 the full control effect
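THP-1 cells pretreated 1 hr with compounds (up to 57.5 uM final), then stimulated with LPS (250 ng/mL final) plus ATP (1.25 mM final); secreted IL-1B measured by AlphaLISA after 16 hr, decreased signal indicating inhibition.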
USP1-UAF1 inh: inhibitors of human USP1/UAF1 deubiquitinase. recombinant USP1/UAF1, Ub-Rhodamine cleavage fluorescence. Potency, µM (doses to about 57.1 µM), for inactives: at the top dose activity change, negative = inhibition, usual class: inhibitors. actives 0.23% (n = 390,000). AID 743255; further: potency means the concentration at half of the fitted maximal effect; on the % scale 0 is the no-effect control and ±100 the full control effect; nearly all actives have a fitted effect of over 60% in size
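Step one: compound is pinned into 1nM USP1/UAF1 in HEPES pH 7.8 buffer with TCEP. Step two: 15 min room-temperature incubation. Step three: Ub-Rho (150nM final) starts cleavage, tracked by fluorescence over six one-minute reads.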
USP2a block: inhibitors of human ubiquitin-specific protease USP2a; O75604; USP2 core, Ub-CHOP2 coupled fluorogenic reporter, 485/531; Potency, µM (doses to about 38.3 µM), without a hit: at the top dose activity change, negative = inhibition, most hits filed as inhibitors; actives 0.01% (n = 330,000); AID 463254;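 further: potency means the concentration at half of the fitted maximal effect; plate controls were DMSO wells for no effect and full inhibition by NEM control for full effect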
Target sequence (O75604 whole entry, looked up): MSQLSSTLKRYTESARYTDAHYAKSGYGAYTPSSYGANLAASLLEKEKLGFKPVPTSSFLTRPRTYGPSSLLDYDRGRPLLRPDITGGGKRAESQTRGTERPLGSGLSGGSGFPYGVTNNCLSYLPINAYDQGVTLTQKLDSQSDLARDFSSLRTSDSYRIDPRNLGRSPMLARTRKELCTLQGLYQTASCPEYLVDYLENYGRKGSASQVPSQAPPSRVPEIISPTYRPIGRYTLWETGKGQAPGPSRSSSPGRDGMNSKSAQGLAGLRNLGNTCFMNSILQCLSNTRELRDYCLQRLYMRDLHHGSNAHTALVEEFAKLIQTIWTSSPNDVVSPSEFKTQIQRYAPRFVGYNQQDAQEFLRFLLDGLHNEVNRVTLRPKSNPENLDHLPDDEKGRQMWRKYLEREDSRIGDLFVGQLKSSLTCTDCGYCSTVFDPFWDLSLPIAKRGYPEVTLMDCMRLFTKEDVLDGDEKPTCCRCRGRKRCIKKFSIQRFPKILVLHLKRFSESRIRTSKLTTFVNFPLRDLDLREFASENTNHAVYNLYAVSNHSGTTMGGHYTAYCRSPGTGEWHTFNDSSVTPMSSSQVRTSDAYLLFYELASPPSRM
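USP2 core (10nM final) preincubated 30min RT with compound in 20mM Tris-HCl pH 8.0, 2mM CaCl2, 2mM beta-mercaptoethanol, 0.05% CHAPS; 25nM Ub-CHOP2 plus 25nM reporter substrate added, fluorescence (Ex485/Em531) read after 60min.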
ATXN viability: reduces viability in counter-screen for ATXN expression inhibitors. S2 cells (HEK-293 line with an ATXN2-luciferase reporter) viability, CellTiter-Fluor protease fluorescence, 24 h. Potency, µM (titrated, usually from 56.7 µM), usual class: cytotoxic. actives 0.49% (n = 400,000). AID 651635; further: potency means the concentration at half of the fitted maximal effect; nearly all actives have a fitted effect of over 40% in size
ATXN2 expr inh: ATXN2 expression inhibition; Potency, µM (titrated, usually from 57 µM), for inactives: at the highest dose activity change, negative = inhibition, most hits filed as inhibitors; AID 1745845; actives 0.72% (n = 360,000); HEK-293 ATXN2-luciferase reporter, luminescence, 24 h; further: potency means the concentration at half of the fitted maximal effect; on the % scale 0 is the no-effect control and ±100 the full control effect; nearly all actives have a fitted effect of over 55% in size
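ATXN2-luciferase reporter cells (luciferase flanked by upstream and downstream ATXN2 gene portions) were treated 24 h at 37 °C with compounds at up to 57 uM. SteadyGlo luminescence gave expression; GF-AFC fluorescence gave viability.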
* = called active by the depositor; i = inactive; u = inconclusive; x = no result shown. An excerpt weighted towards active compounds, which were near 4.8% of everything screened. Unless noted, the call rests on the fitted dose curve; in most records, active means well fitted curve in the direction sought with a large enough effect; inconclusive means small, poorly fitted or top-dose-only effect, or another doubt; inactive means no such curve, though single readings can be large; an effect the other way counts as inactive or inconclusive.

SMILES | IL-1B inflam inh | USP1-UAF1 inh | USP2a block | ATXN viability | ATXN2 expr inh
Cc1cc(SCc2ccccc2)nc(=O)[nH]1 | -3 | -15% | 2% | i | 1%
Oc1c(Cl)cc(CN2CCCCC2)c2cccnc12 | x | x | -1% | x | x
Cc1ccc(C(=O)Nc2ncc([N+](=O)[O-])s2)cc1 | -67* | -23% | 0% | u | 2.8µM*
Cc1ccc([C@H]2C[C@H](O)[C@@H](n3cc(-c4ccc(F)cc4)nn3)CN2Cc2cccs2)cc1 | 1 | -17% | x | u | u
O=C(Nc1nc(-c2ccccc2)cs1)c1ccc2c(=O)n3c(nc2c1)CCCCC3 | -15 | -16% | 0% | u | 14µM*
COc1cccc(NC(=O)c2csc3c2CCCCC3)c1 | x | -16% | x | i | 53%
O=C(C=Cc1cccnc1)NCCCCC1CCN(C(=O)c2ccccc2)CC1 | x | x | x | x | 4%
CCCCN(CC)C(=O)CSc1nc2c(sc3ccccc32)c(=O)n1CCc1ccccc1 | x | -19% | x | i | 7%
COC(=O)c1ccc(/C=C/C(=O)OCC(=O)Nc2sccc2C(N)=O)cc1 | -20 | -13% | 0% | i | 7%
O=[N+]([O-])c1ccc(-c2ccc(/C=N/Nc3nc(NCc4ccccc4)nc(N4CCOCC4)n3)o2)cc1 | -91* | -13% | 0% | i | -15%
O=C(O)C1=CC(O)C(O)[C@H](O)C1 (some centres undefined) | x | x | x | x | 1%
O=C(Nc1cccc(F)c1)Nc1ccc2c(c1)OCO2 | -67* | -12% | -1% | i | 55%
CCN1CCN(Cc2c(O)ccc3oc(C)c(C(=O)Nc4ccc(OC)c(Cl)c4)c23)CC1 | x | -25% | x | u | -34%
CN(C)S(=O)(=O)c1cccc(NC(=O)c2ccc(Sc3nncn3C)c([N+](=O)[O-])c2)c1 | -17 | -23% | 0% | i | x
O=[N+]([O-])c1ccc(CC(Cl)c2ccccn2)cc1 (centres undefined) | -50* | -2% | x | i | 25%
O=c1c2oc3nc4c(cc3c2ncn1CCCc1ccccc1)CCCC4 | -53* | 0% | 1% | i | 40%
Cn1cc([N+](=O)[O-])c(C(=O)Nc2nc(-c3ccc(Cl)cc3)cs2)n1 | -120* | -18% | 1% | i | 3%
COCCCNC(=O)CSc1nc2c(sc3ccccc32)c(=O)n1CCc1ccc(OC)c(OC)c1 | x | -11% | x | i | -3%
Cc1sc(NC(=O)c2ccco2)c(C(Nc2ccccn2)c2ccccc2)c1C (centres undefined) | -51* | -8% | 0% | i | 15%
O=C(NCC(F)(F)F)[C@H]1O[C@@H](n2ccc(=O)[nH]c2=O)[C@H](O)[C@@H]1O | -5 | x | x | i | 5%
O=S1(=O)CCC(NC(=S)SCCOc2ccccc2)C1 (centres undefined) | u | 4% | 1% | u | -18%
O=C1CSC(=Nc2cccc(Cl)c2Cl)N1Cc1cccnc1 | -52* | -5% | 2% | i | u
O=C1/C(=C\c2ccc(Cl)cc2)CCC1CNc1ccc(Cl)cc1 (centres undefined) | -57* | -1% | x | u | u
CCc1c(C(=O)N/N=C/c2cccs2)nnn1-c1nonc1N | 0 | -6% | -1% | i | -7%
CC(C)(CNC(=O)c1cnn(-c2nccc(-c3cc4ccccc4o3)n2)c1C1CC1)N1CCOCC1 | x | x | x | i | x
SMILES | IL-1B inflam inh | USP1-UAF1 inh | USP2a block | ATXN viability | ATXN2 expr inh
COc1ccc(CCn2nnc3ccccc3c2=O)cc1OC | -9 | -31% | x | u | x
O=C(O)C(=Cc1cccc([N+](=O)[O-])c1)c1ccc(Cl)cc1 | -5 | 4% | x | i | -4%
CCC1=Nc2cc(C(=O)N3CCCCC3)ccc2Sc2ccc(C)cc21 | 4 | -25% | 3% | 32µM* | u
Cc1cccc(CN2CCCC(C(=O)Nc3ccccc3Oc3cccnc3)C2)c1 (centres undefined) | -56* | -8% | -3% | i | -20%
C[C@]12c3[nH]c4ccc(Cl)cc4c3CCN1C(=O)[C@@H](CC(=O)NCc1ccco1)C[C@@H]2C(=O)N1CCCCC1 | -55* | -21% | -2% | u | -39%
C[C@H](O)C(=O)Nc1c(I)c(C(=O)NC(CO)CO)c(I)c(C(=O)NC(CO)CO)c1I | x | x | x | i | 0%
COCCSc1nnc(NC(=O)CCS(=O)(=O)c2ccccc2)s1 | -103* | -16% | 2% | i | 38%
CCOc1ccc(Nc2nc(-c3c(C)nc4ccccn34)cs2)cc1 | x | x | x | x | -9%
CCS(=O)(=O)c1nc(S(=O)(=O)c2ccc(Cl)cc2)c(NCCCN2CCOCC2)s1 | -51* | -15% | 5% | i | 6%
CC1=[N+](C)c2c(ccc3cccnc23)C1(C)C | -112* | -16% | 18% | x | 3µM*
CCN1C(=O)/C(=C/C=C2/Sc3ccccc3N2CCO)SC1=S | -20 | -16% | 16% | i | -16%
O=C(Nc1cccc(Br)c1)c1ccc(CN2CCc3ccccc3C2)cc1 | 0 | -7% | -3% | i | -32%
CCCCN(CC)CCCNC(=S)Nc1ccc2nc(N3CCN(C)CC3)cc(C)c2c1 | -54* | -9% | -1% | u | -30%
C=CC[C@@H](CC(=O)OC(C)(C)C)C(=O)OC[C@H]1CCCN1C(=O)[C@@H](CC=C)CC(=O)N(CCO)Cc1ccccc1 | -62* | -5% | -1% | i | 0%
CCOC(=O)CCc1c(C)n[nH]c1C | 13 | -16% | 8% | i | -7%
CCOC(=O)C(C)Oc1cccc2c(=O)n(CC(=O)NCCc3ccccc3)ccc12 (centres undefined) | -53* | -18% | 2% | i | -7%
Cc1ccc(-n2c(-c3ccccc3)c[n+]3c2CCc2ccccc2-3)c(C)c1 | -99* | -9% | 8% | i | u
C/C(=N\NC(=O)c1cc(-c2cccs2)nc2ccccc12)c1ccccn1 | 190 | -16% | 1% | i | 2.8µM*
CCC(CC)C(=O)N(C)c1c(C)nc2c(OCc3ccc(C#N)cc3)cccn12 | -71* | x | x | i | 7%
CC1CC(C)CN(CCOc2cccc(Cl)c2Cl)C1 (centres undefined) | -68* | 1% | 2% | i | -25%
COc1ccc(-c2cc(C)no2)cc1S(=O)(=O)NCCCN1CCCCCC1 | -51* | -14% | 6% | i | -15%
CC1(C)CC(=O)C2=C(C1)Oc1ncn(Cc3ccco3)c(=N)c1C2c1ccccc1 (centres undefined) | -20 | 5% | 0% | i | -22%

Screening results (PubChem)
